aSyn 5UTR inh: 5' untranslated region of α-synuclein, MLPCN primary screen. hit rate 0.82% among 300,000. inhibition, % (tested at 7.5 µM). alpha-synuclein 5'UTR reporter, inhibitor activity; in the data active = inhibition above about 60%; inconclusive = no clear call, values can overlap the other calls;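 note: H4 neuroglioblastoma cells stably carrying SNCA 5'UTR luciferase fusion; 0% = DMSO wells and 100% = positive control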
IEC-6 tox-1: kills IEC-6 intestinal cells in KLF5 counter-screen; IEC-6 cytotoxicity, luminescence viability; inhibition, % at 5 µM; hit rate 0.78% among 290,000;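 note: 0% = plate median of test compound wells and 100% = cytotoxic reference compound wells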
APP transl inh: APP translation inhibition; SH-SY5Y APP 5'UTR-luciferase reporter, luminescence; inhibition, % at 2 µM; hit rate 0.82% among 190,000; AID 1285;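 active = inhibition above a set limit, derived from the sample mean plus 3 SD, cut at about 45% in these data; inconclusive = one replicate passes the limit while the other fails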
Ba/F3 V617F tox: lowers viability of Ba/F3 cells expressing EpoR and JAK2V617F; ATP luminescence; AID 1446; inhibition, % at 5.6 µM; hit rate 1.1% among 220,000;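 active = inhibition above the campaign mean plus 3 SD over all tested compounds, cut at about 24% in these data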;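 note: cytokine-independent growth of Ba/F3 cells driven by EpoR plus mutant JAK2; 0% = DMSO-treated cells and 100% = JAK inhibitor I control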
KLF5 inh: suppresses KLF5 promoter-driven expression; DLD-1 KLF5 promoter-luciferase reporter, luminescence; inhibition, % at 5 µM; hit rate 0.23% among 290,000;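 active = inhibition above a per-plate limit of that plate's mean compound inhibition plus 3 SD, cut at about 60% in these data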;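 note: 0% = DMSO wells and 100% = LY294002 at 200 µM; higher means less KLF5 promoter-driven luciferase light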
BaF3 tox: parental Ba/F3 viability inhibition as JAK2V617F counter-screen | hit rate 1.1% among 220,000 | inhibition, % at 5.6 µM | CellTiter-Glo ATP luminescence;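 active = inhibition above a per-campaign cutoff, the mean inhibition of all tested compounds plus 3 SD, cut at about 27% in these data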;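 note: 0% = DMSO wells and 100% = JAK Inhibitor I control wells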
BaF3 parental 2: counter-screen for JAK2V617F inhibitors: parental Ba/F3 viability inhibitors; shares compounds with Ba/F3 V617F tox; CellTiter-Glo luminescence; cells kept alive by added IL-3; inhibition, % at 5.6 µM; hit rate 31% among 580; AID 1520;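 active = cell growth inhibition above the hit limit set in the earlier mutant JAK2 cell screen, cut at about 27% in these data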;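 note: plate controls were DMSO-treated cells for no effect and JAK Inhibitor I control wells for full effect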
JAK2V617F confrm: confirmation: loss of viability in JAK2V617F-dependent Ba/F3 cells; shares compounds with Ba/F3 V617F tox; AID 1521; inhibition, % at 5.6 µM; hit rate 66% among 580; Ba/F3 EpoR-JAK2V617F viability, CellTiter-Glo luminescence;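 active = mean inhibition above the hit cutoff derived in the earlier primary screen, cut at about 25% in these data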;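 note: 0% = DMSO-treated cells and 100% = JAK inhibitor I control wells; higher means lower luminescence from reduced cell ATP and viability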
KLF5 confirm: KLF5 inhibition, confirmation assay; shares compounds with KLF5 inh; DLD-1 KLF5 promoter firefly luciferase reporter, luminescence; inhibition, % at 4 µM; hit rate 79% among 610; AID 1834;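 active = inhibition above a set limit taken from the earlier primary screen, cut at about 63% in these data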;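 note: 0% = DMSO wells and 100% = LY294002 at 200 µM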
IEC-6 tox-2: kills rat IEC-6 cells in KLF5 counter-screen. IEC-6 rat intestinal cells, viability luminescence. shares compounds with KLF5 inh. inhibition, % at 4 µM. AID 1905. hit rate 56% among 610; in the data active = inhibition above about 23%;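 note: cells exposed to compounds for 48 hours before viability read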
IEC-6 tox confirm: IEC-6 cytotoxicity, confirmation assay; AID 1907; IEC-6 rat intestinal epithelial viability, luminescence; inhibition, % at 5 µM; hit rate 63% among 1,900; shares compounds with IEC-6 tox-1;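 note: 0% = vehicle and 100% = reference cytotoxic drug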
* hit, by the source's call; ? = inconclusive; / = no result shown. An excerpt weighted towards active compounds, which were near 2.2% of everything screened. Cut-off read from the data, not from the text of the source, unless noted: active = inhibition above about 22%; inactive = the rest.

SMILES | aSyn 5UTR inh | IEC-6 tox-1 | APP transl inh | Ba/F3 V617F tox | KLF5 inh | BaF3 tox | others
CNCCc1c[nH]c2ccccc12 | -19 | 5 | 2 | -1 | -22 | 4
COP(=S)(OC)c1c(C)nn(CCC#N)c1NC(=O)c1ccc(Cl)cc1 | 3 | -5 | / | / | 3 | /
CN(C)C(=O)Oc1ccc(OCc2nc3ccccc3[nH]2)cc1 | 38 | 14 | -88 | 24* | -92 | 23 | BaF3 parental 2=31*;JAK2V617F confrm=34*
CC(C)N1CC=C(c2c[nH]c3ccccc23)CC1 | 0 | -4 | 3 | 87* | -3 | 65*
CC1(C)CN(S(=O)(=O)OCC(Cl)(Cl)Cl)C(=O)N1 | -4 | -10 | / | / | -17 | /
Nc1ccc2ccc3cccc[n+]3c2c1 | 2 | -4 | / | / | -16 | /
CC(=O)O[C@@]12CO[C@@H]1C[C@@H](O)[C@@]1(C)C(=O)[C@H](O)C3=C(C)[C@@H](OC(=O)[C@H](O)[C@@H](NC(=O)c4ccccc4)c4ccccc4)C[C@@](O)([C@@H](OC(=O)c4ccccc4)C12)C3(C)C (stereo not given in full) | 113* | 90* | / | / | 76* | / | KLF5 confirm=87*;IEC-6 tox-2=72*;IEC-6 tox confirm=81*
CCOc1cc2c(cc1OCC)-n1cccc1C(c1cccc([N+](=O)[O-])c1)NC2 (stereo not given) | 2 | -1 | / | / | 10 | /
Cn1c(NN=O)nc2ccccc21 | ? | 10 | 75* | 0 | -37 | 4
CCCCCn1c(=O)c(C(=O)Nc2ccccn2)c(O)c2ccccc21 | 65* | -1 | / | / | -34 | /
CCCCCCn1c(=O)c(C(=O)Nc2cnccn2)c(O)c2ccccc21 | 67* | 4 | 15 | 1 | 2 | 2
CCOc1ccc(N2C(=O)/C(=C/c3ccco3)C(=O)NC2=S)cc1 | 23 | 0 | / | / | -25 | /
O=C(Cn1ncn2c(cc3cc(F)ccc32)c1=O)N1CCC2(CC1)OCCO2 | -2 | -4 | / | / | -33 | /
COc1ccccc1CNCCc1ccc(F)cc1 | -5 | 0 | / | / | -12 | /
Cc1cc(OCC(=O)NCc2ccc(S(N)(=O)=O)cc2)c2c3c(c(=O)oc2c1)CCC3 | -23 | 3 | / | / | -1 | /
CCN1C[C@]2(OC(=O)c3ccccc3NC(C)=O)CCC(OC)C34C5C[C@H]6C(OC)[C@]5(O)[C@](O)(C[C@@H]6OC)C(C[C@@H]32)[C@H]14 (stereo not given in full) | -13 | 1 | / | / | 0 | /
COc1ccc2c(c1O)C13CCN(C)C(C2)C1CCC(=O)C3 (stereo not given) | -7 | / | / | / | / | /
CCCCCCn1c(=O)c(C(=O)Nc2ncccc2O)c(O)c2ccccc21 | 92* | 1 | / | / | 45 | /
CCc1ccccc1NC(=O)N1C[C@H]2C[C@@H](C1)c1cccc(=O)n1C2 | -5 | -1 | / | / | -35 | /
CN1CCN(Cc2nc3ccccc3n2C)CC1 | -19 | -4 | -7 | -2 | -14 | 3
N#CC(C#N)=C(N)c1cccnc1 | 9 | -8 | -12 | 34* | -38 | 16 | BaF3 parental 2=-4;JAK2V617F confrm=-2
CCOC(=O)C1CCN(C(C)C(=O)c2c[nH]c3ccccc23)CC1 (stereo not given) | 5 | -6 | / | / | -19 | /
CN1CCC(N(C)c2nc(-c3ccc([N+](=O)[O-])cc3)nc3ccccc23)CC1 | 75* | 16 | 5 | 4 | -6 | 21
CN(C)C(=S)SSC(=S)N(C)C | -38 | 102* | 95* | 39* | 22 | -3 | BaF3 parental 2=0;JAK2V617F confrm=99*
Nc1ncn[nH]1 | -6 | / | / | / | / | /
SMILES | aSyn 5UTR inh | IEC-6 tox-1 | APP transl inh | Ba/F3 V617F tox | KLF5 inh | BaF3 tox | others
C/C=C(\C)C(=O)OC1C(C)=C2C(C1OC(=O)CCCCC)C(C)(OC(C)=O)CC(OC(=O)CCC)C1(O)C2OC(=O)C1(C)O (stereo not given) | 108* | / | / | / | / | /
CCC(=Nc1ccc(OC)cc1OC)c1c(O)[nH]c(=O)[nH]c1=O | 28 | -2 | -15 | 3 | -12 | 7
CCCCCn1c(=O)c(C(=O)NCc2ccncc2)c(O)c2ccccc21 | 65* | 0 | 16 | -2 | -9 | 2
C[C@]12CCC3C(CCC4=CC(O)CC[C@@]43/C=N/O)C1(O)CCC2C1=CC(=O)OC1 (stereo not given in full) | 113* | 1 | / | / | 91* | / | KLF5 confirm=104*;IEC-6 tox-2=-10
CCOc1ccc(N2C(=O)/C(=C\c3cccs3)C(=O)NC2=S)cc1 | 14 | -8 | 7 | 63* | -18 | 12 | BaF3 parental 2=-5;JAK2V617F confrm=-5
C[n+]1c(-c2ccccc2)c2cc(N)ccc2c2ccc(N)cc21 | 52 | -1 | / | / | 108* | / | KLF5 confirm=86*;IEC-6 tox-2=-9
c1ccc2c(CNC3CCCCCC3)c[nH]c2c1 | / | 0 | 20 | 27* | -3 | 7 | BaF3 parental 2=-2;JAK2V617F confrm=38*
O=C(Cc1ccccc1)OCCNC(=O)c1cccnc1 | -4 | 2 | 5 | 2 | -30 | 4
Cc1ccccc1-n1c(O)c(/C=C2/C(c3ccccc3)=Nc3ccccc32)c(=O)[nH]c1=O | -43 | 78* | 62* | 78* | 44 | 69*
COc1ccc(CC(C)NCCc2ccc(OC)c(OC)c2)cc1 (stereo not given) | 20 | 2 | / | / | -8 | /
CCC(=Nc1cc(OC)ccc1OC)c1c(O)[nH]c(=O)[nH]c1=O | 71* | -3 | 0 | -3 | -30 | -1
COc1c(/C=C2/C(=O)NC(=O)N(C)C2=O)c(CCN(C)C(=O)c2ccccc2)cc2c1OCO2 | -3 | -6 | / | / | -18 | /
O=C(O)c1ccccc1-c1ccc(C=C2C(=O)N(c3ccccc3)C(=S)N(c3ccccc3)C2=O)o1 | 25 | 2 | / | / | -12 | /
c1ccc2c(CN3CCCCCC3)c[nH]c2c1 | -41 | 1 | -20 | 62* | -27 | 26 | BaF3 parental 2=11;JAK2V617F confrm=76*
CCCCN=C[C@]12CCC(O)CC1(O)CCC1[C@@H]2CC[C@]2(C)[C@H](C3C=CC(=O)O3)CCC12O (stereo not given in full) | 96* | -3 | / | / | 106* | / | KLF5 confirm=105*;IEC-6 tox-2=-1
C/C=C(\C)C(=O)N[C@@H](c1ccccc1)[C@@H](O)C(=O)O[C@H]1C[C@@]2(O)[C@@H](OC(=O)c3ccccc3)C3[C@](C)(C(=O)[C@H](OC(C)=O)C(=C1C)C2(C)C)[C@H](O)C[C@H]1OC[C@@]31OC(C)=O (stereo not given in full) | 110* | 88* | / | / | 64* | / | KLF5 confirm=86*;IEC-6 tox-2=71*;IEC-6 tox confirm=79*

Source: PubChem BioAssay (several laboratories)
